SKKanGAS inh: blocks kanamycin growth of S. pyogenes SKKanGAS strain. inhibition, % at 7.5 µM. 300,000 compounds, 1.3% hits. AID 1662. BacTiter-Glo, 6 h;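 active = mean replicate score, as percent of positive control median, at least 50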;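 note: strain carries kanamycin resistance gene driven by streptokinase promoter and grows in 40 µg/ml kanamycin; loss of luminescence reflects streptokinase promoter inhibition or plain growth inhibition; 0% = median of DMSO wells and 100% = positive control at its reference dose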
NALP1 inh: blocks the NALP1 inflammasome reconstituted in yeast | S. cerevisiae NALP1/ASC/caspase-1 growth, X-gal OD620, 72 h | inhibition, % at 10 µM | 280,000 compounds, 0.61% hits | AID 2071; in the data active = inhibition mostly above about 24%, no sharp cut-off; inactive = mostly below about 32%
tim10-1 inh: growth inhibitors of tim10-1 mutant yeast | S. cerevisiae tim10-1 ts strain growth, BacTiter-Glo, 24 h | inhibition, % at 20 µM | 330,000 compounds, 2.2% hits;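 active = inhibition of at least 40%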;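 note: mutant grown at 25 °C; 0% = DMSO wells with yeast and 100% = wells holding no yeast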
TIM10 inh: TIM10 yeast growth inhibition; inhibition, % at 10 µM; S. cerevisiae TIM10 strain growth, BacTiter-Glo luminescence, 24 h; AID 463195; 330,000 compounds, 1.4% hits;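 active = inhibition of 40% or more at the single tested concentration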;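 note: wild-type TIM10 isogenic control strain grown at permissive 25 °C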
NALP3 yeast inh: NALP3 inhibition in yeast; AID 2825; inhibition, % at 10 µM; 330,000 compounds, 0.39% hits; Yeast reconstituted NLRP3/ASC/caspase-1, beta-gal luminescence, 24 h;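 active = inhibition of 50% or more; inactive = inhibition below 50%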;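 note: plate controls were induced DMSO wells for no effect and uninduced yeast grown without galactose for full effect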
tim23-1 inh: tim23-1 yeast growth inhibition. 330,000 compounds, 1.3% hits. inhibition, % at 20 µM. S. cerevisiae tim23-1 growth, BacTiter-Glo luminescence, 24 h;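 active = growth inhibition of the mutant yeast at or above 50%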;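 note: temperature-sensitive mutant grown at 25 °C; plate controls were DMSO-treated mutant yeast for no effect and medium wells lacking yeast for full effect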
tim23-1 confirm: tim23-1 yeast growth inhibition, confirmed; shares compounds with tim23-1 inh; S. cerevisiae tim23-1 growth, BacTiter-Glo luminescence, 24 h; 4,400 compounds, 83% hits; inhibition, % at 20 µM;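 active = inhibition above about 39% in either of two replicate wells at 20 µM, limit read from the data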;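 note: temperature-sensitive tim23-1 mutant grown at 25 °C; 0% = DMSO wells with yeast and 100% = medium wells without yeast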
The depositor's hits bear a star; . = no result given; ! = not confirmed by another sample. An excerpt weighted towards active compounds, which were near 4.9% of everything screened.

SMILES	SKKanGAS inh	NALP1 inh	tim10-1 inh	TIM10 inh	NALP3 yeast inh	tim23-1 inh	tim23-1 confirm
CC(C)CCN1C(=O)c2cccc3c(N)ccc(c23)C1=O	-7	.	39	14	10	65*	47*
O=C(O)CNS(=O)(=O)c1c(Cl)cccc1Cl	1	-5	8	-1	-2	-1	.
CCOC(=O)c1cc(NC(=O)Nc2ccccc2Cl)c(C)nc1C	-1	8	31	21	24	7	.
Cc1cc(N=Cc2cc(Br)ccc2O)no1	-2	20	36	8	3	67*	34
COc1ccc(N2CCN(C(=S)NC(=O)c3cccs3)CC2)c([N+](=O)[O-])c1	52*	-1	35	19	17	53*	46*
CCCN(CCC)c1nc2ccccc2nc1C(C#N)C(=O)OCCOC (configuration not stated)	4	.	24	12	18	25	.
CCC(=O)NC(c1ccc(C)cc1)c1ccc2cccnc2c1O (configuration not stated)	71*	-37	1	2	28	62*	58*
O=C(Nc1ccc2nc(-c3ccc(Br)o3)[nH]c2c1)c1ccco1	1	-3	7	38	11	57*	66*
O=C(Cc1ccccc1)NNC(=O)Nc1cccc(Cl)c1	12	-2	-4	9	-1	51*	11
CCOc1ccc(OCCCC(=O)N2CCN(S(=O)(=O)c3ccccc3C#N)CC2)cc1	.	.	10	15	1	18	.
Cc1ccc(C2=NN(CCC(=O)NCCCN3CCOCC3)C(=O)CC2)cc1	-3	-1	-2	-6	10	-9	.
Cc1ccc(NC(=O)CSCC(=O)Nc2nnc(C3CC3)s2)cc1	0	.	-9	-9	9	-2	.
O=C1C=C(c2cccc(Cl)c2)C[C@@H](c2ccc(Cl)cc2)C1	.	.	2	10	3	39	.
Cc1cccc(C)c1OCC(O)Cn1nnc2ccccc21 (configuration not stated)	-4	8	12	2	22	15	.
CCOc1cc(/C=C/C(=O)Nc2ccc(C(=O)NCCN(CC)CC)cc2)ccc1OCC(C)C	5	4	-4	-5	1	1	.
CCOc1ccccc1C(=O)NCC(=O)NCC(c1ccco1)N1CCCCC1 (configuration not stated)	-11	.	-4	1	22	10	.
COc1ccc2c(c1)NC(c1ccc(N(C)C)cc1)c1cccn1-2 (configuration not stated)	28	-2	39	36	16	56*	61*
COc1ccc(OC)c(NC(=O)C2COc3ccccc3O2)c1 (configuration not stated)	-18	-16	18	12	26	26	.
COCCCNC(=O)Cn1ccc(N)nc1=O	.	.	-2	0	16	-11	.
OC[C@@H]1CC[C@@H](Cc2ccc(-c3ccccc3)cc2)O1	.	.	30	20	.	53*	32
Cc1ccc(CC(=O)O/N=C(\N)c2cccc([N+](=O)[O-])c2)cc1	-3	20	27	16	7	18	.
Cc1ccc(S(=O)(=O)NC(CC(C)C)C(=O)N2CCC(C)CC2)cc1 (configuration not stated)	-2	20	27	26	-4	54*	39*
Cc1c(C(=O)N2CCOCC2)c(S(=O)(=O)Nc2ccc(C(C)C)cc2)c(C)n1C	2	2	20	12	3	12	.
COC(=O)C1=C(Nc2ccccc2NS(=O)(=O)c2ccc(C(F)(F)F)cc2Cl)CSC1	9	.	38	34	16	54*	52*
COc1cccc2[nH]c3c(N4CCCCC4)ncnc3c12	3	13	5	25	-7	32	.
Cc1cc([N+](=O)[O-])cc(/C=N/n2c(C)nc3ccccc3c2=O)c1O	72*	2	11	8	35	79*	66*
C#CCn1cc(/C=N/Nc2nc3ccccc3[nH]2)c2ccccc21	-12	20	-88	-33	15	15	.
N/C(Cn1cncn1)=N\OC(=O)c1ccc(Cl)cc1Cl	-5	-18	17	7	-6	23	.

Screens from PubChem BioAssay.
